Among the data in PubChem BioAssay (NCATS) are Potency values, retold here.

Molecules are shown by their SMILES. Records with an inconclusive call do not appear. A call without a number means that no potency is given here. Calls of active or inactive are those of the source. Calls come from the whole dose curve; as a rule, active = well fitted inhibition curve with a large enough effect; inconclusive = small, poorly fitted or top-dose-only effect; inactive = flat fitted curve, though single readings scatter.
Potency is the fitted concentration of half-maximal effect.

The test in a line: BET inhibitor-based combinations targeting novel dependencies in MECOM-rearranged (r) AML: AML-194 cell line (AID 2202237; note: nearly all actives have a fitted effect of over 40% in size). As to conditions: AML-194 (MECOM-r AML) viability, CellTiter-Glo, 48 h; series mostly up to 46 µM. The source says:
Ecotropic viral insertion site 1 (EVI1) is located on chromosome 3q26.2 as part of the MECOM (MDS and EVI1 complex) locus. Under normal hematopoiesis, EVI1 is a regulator of hematopoietic stem cell maintenance and self-renewal and EVI1 levels decrease as the cells differentiate. In approximately 5-10% of de novo acute myeloid leukemia (AML) EVI1 is aberrantly expressed, including Chromosomal inv(3)(q21;q26.2) or t(3;3)(q21;q26.2) alterations (MECOM-r) that account for about 50% of AML with EVI1 overexpression 31. AMLs with high levels of EVI1 have a poor prognosis and an overall survival time averaging between 10-14 months. EVI1 overexpression confers resistance in leukemia cells, highlighting the need to develop new targeted therapies for EVI1 overexpressing AMLs.
Here, we performed an unbiased chemical drug screening by evaluating the single agent activity of a collection of 2,480 oncology-focused, approved and investigational drugs (NCATS Mechanism Interrogation Plates, MIPE v5.0) against a panel of seven AML cell lines. These included four MECOM-r cell-lines (AML-191, AML-194, UCSD-AML1 and HNT-34) and three non-MECOM-r AMLs (MV4-11, OCI-AML3 and SET-2). Exploiting the mechanistic redundancy built in the library, we identified target-level sensitivities in MECOM-r AML cells and relative activity as compared to other AML subtypes.
A collection of 2480 mechanistically annotated dugs (MIPE v5.0) was used to screen four 3q26.2 rearranged AML cell lines and three non-3q26.2 rearranged AML cell lines. This library purposely exploits redundancy by including multiple inhibitors of key onco-targets, while simultaneously encompassing mechanistic diversity, targeting more than 800 distinct mechanisms of action. Briefly, cells were seeded in 5 uL of growth media using a Multidrop Combi dispenser into 1536 well white polystyrene tissue culture treated plates (Corning) at a density of 500cells/well. For each cell-line, for each of the 2480 drugs in MIPE v5.0 library, an 11-point dose curve was generated via a 1536 pin-tool. Plates were incubated for 48 hr at standard incubator conditions, covered by a stainless steel gasketed lid to prevent evaporation. Cell viability was determined by luminescence based, Cell Titer Glo assay (Promega). In detail, 3 uL of Cell Titer Glo were added to each well and plates were incubated at room temperature for 15 min with a stainless-steel lid in place. Luminescence readings were taken using a Viewlux (PerkinElmer) with a 2 s exposure time per plate. Compound dose-response curves were normalized to DMSO and empty well controls on each plate. Quantitative drug activity data from dose-response curves was determined utilizing area Under the Curve (AUC) and Z-transformed AUC (Z-AUC, a mean-centering transformation applied to each individual cell-line screened).
As for `Oc1ccc(C2CNCCc3c2cc(O)c(O)c3Cl)cc1` (stereo not given), the Potency result is “inactive”.
Then `CC(C)(C)C(=O)Oc1ccc(S(=O)(=O)Nc2ccccc2C(=O)NCC(=O)O)cc1`, with “inactive”; and `Oc1ccc(C2=Cc3ccc(O)cc3OC2)cc1`, with 10.5 µM (active); and `O=C(Nc1ccc(F)c(C(F)(F)F)c1)Nc1nnc(-c2ccncc2)s1`, with “inactive”.
Then `O=C(Nc1cc(C(F)(F)F)cc(C(F)(F)F)c1)c1cc(Cl)ccc1O`, with 2.63 µM (active).
For `c1cc(CN2CCCNCCNCCCNCC2)ccc1CN1CCCNCCNCCCNCC1`, the Potency result was “inactive”.
The entry for `O=C(O)c1cn(-c2ccc(F)cc2)c2cc(N3CCNCC3)c(F)cc2c1=O` is “inactive”; for `Fc1ccc(Cl)cc1-c1nc(Nc2ccncc2)c2nccnc2n1` it is “inactive”; for `O=C(NNc1ccccc1)c1ccncc1` it is “inactive”.
The entry for `CN(C)CCOC(c1ccccc1)c1ccccc1` is “inactive”; for `CC(C)OC(=O)C(C(=O)OC(C)C)=C1SC=CS1` it is “inactive”; for `O=C(NC1CCOCC1)c1ccc(-c2cc(-c3cn[nH]c3-c3ccccn3)ccn2)cc1` it is “inactive”.
The entry for `NC(=O)OCC(COC(N)=O)c1ccccc1` is “inactive”.
`CC(C)n1cnc2c(NCCc3ccc(O)cc3)nc(-c3csc4ccccc34)nc21`: the Potency was 20.9 µM (active).
Then `COc1ccc(CNc2nc(N(CCO)CCO)nc3c2ncn3C(C)C)cc1`, with 5.9 µM (active); and `O=C(/C=C/C=C/c1ccc2c(c1)OCO2)N1CCCCC1`, with “inactive”.
The figure for `C[C@@H](NCCCc1cccc(C(F)(F)F)c1)c1cccc2ccccc12` is 26.3 µM (active).
Then `O=C(c1ccc(Nc2nccc(-c3cc4ccccc4s3)n2)cc1)N1CCC(N2CCCC2)CC1`, with 7.42 µM (active); and `COc1ccc(C2CNC(=O)C2)cc1OC1CCCC1` (stereo not given), with “inactive”.
Turning to `CCOC(=O)C=C[C@H](C[C@@H]1CCNC1=O)NC(=O)[C@@H](CC(=O)[C@@H](NC(=O)c1cc(C)on1)C(C)C)Cc1ccc(F)cc1`, the Potency entry is “inactive”.
Then `CNC(=O)CN1CCC(Oc2cc3c(Nc4cccc(Cl)c4F)ncnc3cc2OC)CC1`, with “inactive”; and `O=C(O)c1ccc(CCCc2ccc(OCCc3ccc(F)cc3)cc2)o1`, with “inactive”.
For the compound `Cn1cncc1C(N)(c1ccc(Cl)cc1)c1ccc2c(c1)c(-c1cccc(Cl)c1)cc(=O)n2C` (stereo not given), the Potency is 20.9 µM (active).
As for `CC(C)Cc1ccc(C(C)C(=O)O)cc1` (stereo not given), the Potency result was “inactive”.
The entry for `COCCCN1CCC(NC(=O)c2cc(Cl)c(N)c3c2OCC3)CC1` is “inactive”; for `CC[C@]1(O)C[C@H]2CN(CCc3c([nH]c4ccccc34)[C@@](C(=O)OC)(c3cc4c(cc3OC)N(C=O)[C@H]3[C@@](O)(C(=O)OC)[C@H](OC(C)=O)[C@]5(CC)C=CCN6CC[C@]43[C@@H]65)C2)C1` it is 0.296 µM (active); for `Cc1[nH]c(/C=C2\C(=O)Nc3ccc(F)cc32)c(C)c1C(=O)NCCN1CCCC1` it is 7.23 µM (active).
`CCOC(=O)[C@H](CCc1ccccc1)N[C@@H](C)C(=O)N1[C@H](C(=O)O)C[C@@H]2CCC[C@@H]21`: the Potency result is “inactive”.
The entry for `CN1CCC(=C2c3ccccc3C=Cc3ccccc32)CC1` is “inactive”; for `CCC1(c2ccccc2)C(=O)NCNC1=O` it is “inactive”.
As to `OCCCNc1cc(-c2ccnc(Nc3cccc(Cl)c3)n2)ccn1`, the Potency is 0.332 µM (active).
Then `CCNCc1nc2c(N)nc3ccccc3c2n1CC(C)(C)O`, with “inactive”.
Then `CC(C)OC(=O)C1=CN(C(=O)c2ccc(F)c(F)c2)CC(C)(C)c2c1[nH]c1ccccc21`, with “inactive”; and `CC(C)c1c(C(=O)Nc2ccccc2)c(-c2ccccc2)c(-c2ccc(F)cc2)n1CC[C@@H](O)C[C@@H](O)CC(=O)O`, with 12.9 µM (active).
Then `N#CC(c1ccc(Cl)cc1)c1c(Cl)cc(-n2ncc(=O)[nH]c2=O)cc1Cl` (stereo not given), with “inactive”; and `NC12CC3CC(CC(C3)C1)C2`, with “inactive”.
Regarding `CC(=O)O[C@]1(C(C)=O)CC[C@H]2[C@@H]3C[C@H](C)C4=CC(=O)CC[C@]4(C)[C@H]3CC[C@@]21C`, the Potency is 9.34 µM (active).
Then `COc1cc([C@@H]2c3cc4c(cc3[C@H](O)[C@H]3COC(=O)[C@@H]23)OCO4)cc(OC)c1OC`, with 0.525 µM (active).
The entry for `O=C(O)CCn1c2c(c3ccccc31)C[C@H](NS(=O)(=O)c1ccc(F)cc1)CC2` is “inactive”.
For `CCc1cc(C(N)=S)ccn1`, the Potency entry is “inactive”.
